Test results as given in PubChem BioAssay AID493042 (Johns Hopkins Ion Channel Center, 2011).
Entries with a potency or affinity are not part of this list. Activity calls are given as the source filed them.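 Rule for the calls: active = potentiation or inhibition seen at some tested dose and a dose response curve obtained; inactive = no potentiation or inhibition at any dose, or no curve.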

These compounds were tested against Potassium voltage-gated channel subfamily KQT member 1 (Homo sapiens) + Potassium voltage-gated channel subfamily E member 1 (Homo sapiens) (UniProt P15382+P51787) (assay: activation of human KCNQ1/KCNE1 current – automated patch clamp, CHO cells, selectivity assay for KCNQ2 activator project, dose response (AID 493042)). Conditions: series mostly up to 30 µM; potentiation, negative = inhibition: at the top concentration.
Sequence of Potassium voltage-gated channel subfamily KQT member 1 (Homo sapiens) + Potassium voltage-gated channel subfamily E member 1 (Homo sapiens) (O88943 whole entry, looked up): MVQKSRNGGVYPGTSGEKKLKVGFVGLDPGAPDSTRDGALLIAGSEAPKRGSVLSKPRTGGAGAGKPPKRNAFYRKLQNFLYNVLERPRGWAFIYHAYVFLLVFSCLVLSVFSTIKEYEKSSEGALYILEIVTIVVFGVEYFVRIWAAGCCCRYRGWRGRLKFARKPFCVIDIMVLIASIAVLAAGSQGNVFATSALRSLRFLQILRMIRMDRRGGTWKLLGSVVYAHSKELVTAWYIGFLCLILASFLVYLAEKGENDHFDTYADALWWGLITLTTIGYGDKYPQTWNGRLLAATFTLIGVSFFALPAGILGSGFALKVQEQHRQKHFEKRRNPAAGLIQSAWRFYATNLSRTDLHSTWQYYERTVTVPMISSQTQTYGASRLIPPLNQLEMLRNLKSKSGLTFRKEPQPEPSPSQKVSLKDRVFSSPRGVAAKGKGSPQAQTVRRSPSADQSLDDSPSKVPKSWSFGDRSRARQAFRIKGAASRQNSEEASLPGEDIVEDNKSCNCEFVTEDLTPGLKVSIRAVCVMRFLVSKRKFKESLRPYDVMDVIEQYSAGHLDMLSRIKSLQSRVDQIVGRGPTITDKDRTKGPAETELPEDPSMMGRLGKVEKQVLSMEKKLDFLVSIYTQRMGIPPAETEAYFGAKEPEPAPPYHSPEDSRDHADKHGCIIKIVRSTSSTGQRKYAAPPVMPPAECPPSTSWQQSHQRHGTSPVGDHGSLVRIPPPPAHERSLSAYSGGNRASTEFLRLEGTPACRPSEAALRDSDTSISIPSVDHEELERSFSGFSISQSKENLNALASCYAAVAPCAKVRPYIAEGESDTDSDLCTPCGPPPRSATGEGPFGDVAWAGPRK
Sequence of Potassium voltage-gated channel subfamily KQT member 1 (Homo sapiens) + Potassium voltage-gated channel subfamily E member 1 (Homo sapiens) (P51787 whole entry, looked up): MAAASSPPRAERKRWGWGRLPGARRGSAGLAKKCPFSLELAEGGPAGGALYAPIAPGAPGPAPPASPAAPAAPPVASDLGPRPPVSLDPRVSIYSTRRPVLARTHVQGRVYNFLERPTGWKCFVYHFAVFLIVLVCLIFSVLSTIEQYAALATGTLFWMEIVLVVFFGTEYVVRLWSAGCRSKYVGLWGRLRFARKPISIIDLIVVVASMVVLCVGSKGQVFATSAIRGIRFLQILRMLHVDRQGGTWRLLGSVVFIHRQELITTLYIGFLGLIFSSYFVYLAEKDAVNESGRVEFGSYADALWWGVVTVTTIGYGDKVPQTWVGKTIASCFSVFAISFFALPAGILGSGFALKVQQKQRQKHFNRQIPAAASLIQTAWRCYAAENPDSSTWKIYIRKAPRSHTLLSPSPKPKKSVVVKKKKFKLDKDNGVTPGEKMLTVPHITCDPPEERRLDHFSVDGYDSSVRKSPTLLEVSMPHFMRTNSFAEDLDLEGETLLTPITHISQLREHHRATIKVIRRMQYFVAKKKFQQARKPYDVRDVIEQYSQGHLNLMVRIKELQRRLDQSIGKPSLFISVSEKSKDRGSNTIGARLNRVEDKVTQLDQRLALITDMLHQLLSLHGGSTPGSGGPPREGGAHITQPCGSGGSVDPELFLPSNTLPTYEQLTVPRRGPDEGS

potentiation, negative = inhibition, inactive:
CCCCC(=O)Nc1c(C)cc(C)cc1Cl -32.8
Cc1cc(C)c(NC(=O)CC(C)(C)C)c(Cl)c1 46.7
Cc1cccc(C)c1NC(=O)C1CC2CCC1C2 (stereo not drawn) 29.7
